M1 ag: human M1 muscarinic receptor agonists, primary screen, Fluo-8 calcium fluorescence, CHO-K1 cells, HTS; Muscarinic acetylcholine receptor M1 (Homo sapiens), P11229; CHO-K1 hM1, agonist mode; 0% DMSO, 100% acetylcholine EC100; activation, % at 3 µM; 360,000 tested, 0.33% active; AID 588814, 2011;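 active = activation above the run's mean compound activation plus 3 SD, cut at about 16% in these data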;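 note: peak over basal fluorescence ratio within a 140 s kinetic read after compound addition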
Target sequence (P11229 whole entry, looked up): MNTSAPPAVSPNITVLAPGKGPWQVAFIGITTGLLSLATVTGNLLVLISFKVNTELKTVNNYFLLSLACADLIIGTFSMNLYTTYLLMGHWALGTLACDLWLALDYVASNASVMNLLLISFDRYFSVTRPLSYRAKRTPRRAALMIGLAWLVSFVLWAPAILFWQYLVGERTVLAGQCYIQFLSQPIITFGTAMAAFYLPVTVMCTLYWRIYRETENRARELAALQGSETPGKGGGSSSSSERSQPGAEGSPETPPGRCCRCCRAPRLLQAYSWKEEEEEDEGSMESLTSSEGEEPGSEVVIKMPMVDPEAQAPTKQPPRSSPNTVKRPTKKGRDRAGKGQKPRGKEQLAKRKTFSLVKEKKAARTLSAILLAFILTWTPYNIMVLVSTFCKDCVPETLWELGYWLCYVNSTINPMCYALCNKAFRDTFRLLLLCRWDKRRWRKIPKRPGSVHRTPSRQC
M1 antag: human M1 muscarinic receptor antagonists, primary screen, CHO-K1 cells, Fluo-8 calcium fluorescence, 1536-well. AID 588852, 2011. CHO-K1 hM1, ACh EC80 antagonist. inhibition, % at 3 µM. 360,000 tested, 1.3% active. Muscarinic acetylcholine receptor M1 (Homo sapiens), P11229;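 active = percent inhibition above its own plate's cutoff, namely the mean of that plate's compound wells plus 3 SD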;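 note: peak over basal fluorescence ratio during 140 s after agonist addition; 0% = ACh EC80 plus DMSO and 100% = DMSO alone without agonist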
CHO-K1 Ca ag: counter-screen for M1 agonists: effect in parental CHO-K1 cells | Fluo-8 calcium fluorescence; scaled to maximal ATP response, vehicle zero | activation, % at 3 µM | 360,000 tested, 0.48% active | AID 602248, 2012; in the data active = activation above about 15%;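 note: untransfected CHO-K1 host cells lacking M1 receptor as counterscreen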
CHO-K1 Ca antag: counter-screen for M1 antagonists: effect in parental CHO-K1 cells. AID 602250. inhibition, % at 3 µM. 360,000 tested, 0.6% active. ATP-induced calcium, Fluo-8 fluorescence;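 active = inhibition above a per-plate cutoff, the plate's mean sample inhibition plus 3 SD, cut at about 24% in these data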;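 note: 0% = DMSO plus EC80 ATP and 100% = DMSO alone without ATP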
CHRM1 PAM: human M1 muscarinic receptor positive allosteric modulators, primary screen, CHO-K1 cells, Fluo-8 calcium fluorescence, 1536-well. activation, % at 3 µM. 360,000 tested, 0.088% active. AID 588819, 2011. CHO-K1 hM1, ACh EC20; 0% = ACh EC20, 100% = maximal ACh. Muscarinic acetylcholine receptor M1 (Homo sapiens), P11229; in the data active = activation above about 19%, passing the limit was not always enough
CHO-K1 Ca PAM: nonselective calcium activators in parental CHO-K1 cells, primary screen, counter-screen for M1 PAM project, cell-based, Fluo-8 calcium fluorescence, full deck, 1536-well | ATP EC20; 0% at ATP EC20, 100% at ATP max | activation, % at 3 µM | 360,000 tested, 0.02% active | AID 602247, 2012;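 active = activation above the run cutoff, the mean activation of all test compounds plus 3 SD, cut at about 40% in these data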;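 note: peak over basal fluorescence ratio in a 140 s read after ATP addition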
* marks the source's active call; other numbers are inactive results. Rows were chosen to be rich in hits. Some 2.4% of all compounds tested hit in one or more screens of this group.

SMILES	M1 ag	M1 antag	CHO-K1 Ca ag	CHO-K1 Ca antag	CHRM1 PAM	CHO-K1 Ca PAM
CCCC1=NN2C(=N)/C(=C\c3cc(C)n(Cc4ccccc4)c3C)C(=O)N=C2S1	59*	78*	27*	-5	-27	-17
Nc1nc(SCC(=O)Nc2c(Br)cc([N+](=O)[O-])cc2Br)n[nH]1	-6	1	0	29*	0	-1
O=Nc1c(O)n(Cc2ccc(Cl)cc2)c2ccccc12	18*	-16	0	-5	22*	5
COc1cc(CN2CC(=O)N(c3cccc(Cl)c3C)C2=S)cc(OC)c1OC	6	4	23*	6	0	3
c1cc2c(cc1CN1CCN(C3CCCCCC3)CC1)OCO2	-10	64*	0	-15	-25	3
O=C(N/N=C/c1cccc(Oc2ccccc2)c1)c1ccccc1Br	0	-10	0	-37	12	28
CC1CCc2c(nc3ncnn3c2NCCN(C)C)C1 (stereo not given)	-3	-15	0	-11	15	14
Cc1cc(=O)c(C(=O)O)nn1-c1ccccc1F	-2	-6	1	-17	6	7
S=c1[nH]nc(-c2cc(-c3ccccc3)n[nH]2)n1/N=C/C(Br)=C/c1ccccc1	3	-6	-1	8	8	-7
CN1CCC(=O)N([C@H](CSc2ccc(Br)cc2)c2ccccc2)CC1	-13	55*	1	-3	-38	4
COc1ccc(C(C)(O)c2nc(-c3ccccc3OC)cs2)cc1 (stereo not given)	-3	2	0	11	-1	12
CC(=O)Oc1ccc(Cl)cc1CN(C(C)=O)C1CCCCC1	-6	-5	0	-15	-2	13
COc1ccc(S(=O)(=O)N2CCOCC2)cc1NC(=O)c1ccc(S(=O)(=O)N2CCCCC2)cc1	-8	-10	0	-15	6	-15
O=C(Nc1ccccc1Cl)N1CCN(c2ccc3nnc(-c4ccc(F)cc4)n3n2)CC1	-13	-3	0	-16	-2	7
CC(C)N(CC#CCC(O)(c1ccccc1)c1ccccc1)CCO	-13	28	-1	7	-28	-6
O=c1c2sccc2nc(SCc2ccc([N+](=O)[O-])cc2)n1Cc1ccccn1	-8	11	0	9	-9	-8
CCOC(=O)C1CCCN(c2ncnc3c2cnn3-c2cccc(C)c2)C1 (stereo not given)	44*	16	2	-8	-26	-10
Cc1ccc(OCCn2cncn2)c([N+](=O)[O-])c1	10	-8	19*	-1	14	17
O=C1CC(N2CCN(Cc3ccc4c(c3)OCO4)CC2)C(=O)N1c1ccccc1 (stereo not given)	-7	4	2	-18	-5	23
COc1ccc(C(=O)NC(=S)Nc2cccc3ncccc23)cc1[N+](=O)[O-]	-4	-9	2	-9	5	2
CCOc1cc(N2CCOCC2)c(OCC)cc1NC(=O)COC(=O)c1cc(C)oc1C	-2	-5	0	25*	2	-6
CCN1CCN(c2ncnc3scc(-c4ccc(C)c(C)c4)c23)CC1	-11	85*	0	-3	-32	-6
NS(=O)(=O)c1cccc(NC(=O)C(Cc2ccccc2)NC(=O)c2ccccc2)c1 (stereo not given)	-4	-12	0	3	13	-16
CC(C)(C)c1ccc(-n2ncc3c2CCCC3NC(=O)c2ccncc2)cc1 (stereo not given)	-4	62*	4	-2	-19	10
O=C(Cn1c2ccccc2c(=O)c2cc([N+](=O)[O-])ccc21)Nc1ccccc1Cl	-7	-4	15*	0	10	21
SMILES	M1 ag	M1 antag	CHO-K1 Ca ag	CHO-K1 Ca antag	CHRM1 PAM	CHO-K1 Ca PAM
CC(=O)Nc1ccc(CN(C)CC2CCCN(CCc3cccc(C(F)(F)F)c3)C2)cc1 (stereo not given)	-8	52*	0	-11	-29	15
Cc1cc(/C=C2/SC(=O)NC2=O)c(C)n1-c1ccc(N2CCOCC2)cc1	20*	-3	12	-9	2	35
C=C(C)COc1ccc(-c2ncncc2-c2ccccc2)c(O)c1	-8	12	-1	-9	-7	2
O=C(Nc1ccc([N+](=O)[O-])cc1)c1cc2ccccc2nc1Cl	0	6	9	-2	-9	1
COC(=O)C1=C(C)OC(N)=C(C#N)C1c1cc2cc(C)ccc2nc1Cl (stereo not given)	24*	16	8	17	-21	-6
O=C(C[C@H]1C[C@H](C(=O)N2CCCCC2)[C@@]2(CCc3ccccc3)c3[nH]c4ccc(Cl)cc4c3CCN2C1=O)NCc1cccc(C(F)(F)F)c1	-2	-8	1	-2	5	1
CC1(C)CC(=O)C(N=Nc2ccc(S(=O)(=O)N3CCOCC3)cc2)=C(O)C1	-3	-5	0	-4	7	-17
CC(=O)c1cccc(OCC(=O)Nc2cccc(C(=O)Nc3c(C)n(C)n(-c4ccccc4)c3=O)c2)c1	-2	5	1	-13	-1	-1
COc1ccc(C2N=C(c3ccccc3)C(C)(C)N2O)cc1OC (stereo not given)	-4	2	1	-10	-2	6
CCN1C[C@@H]2[C@@H]3C(=O)N(C)C(=O)[C@@H]3[C@](C)(C1=O)N2C(=O)c1ccc(C)cc1	-1	-17	2	-25	13	32
Fc1cccc(Cc2c(-c3ccccc3)nc3c(Cl)cc(C(F)(F)F)cn23)c1	-1	-20	0	-11	3	0
CN(C)/C=N/NC(=O)C1Cc2c(ccc3ccccc23)O1 (stereo not given)	-4	-11	16*	0	7	18
O=C1CC(c2ccc(O)c(O)c2)Oc2cc(O)cc(O)c21 (stereo not given)	2	-11	0	12	15	-12
CSc1nc(Oc2ccc(F)cc2F)cc(C(F)(F)F)n1	2	-12	0	26*	17	0
COc1ccc(NC(=O)C2(C)CCCN(C(C)C)C2)cc1F (stereo not given)	-7	-3	0	0	1	-2
O=C(Nc1ccc2nc(SCc3ccc(Cl)cc3)sc2c1)c1ccccc1C(=O)N1CCOCC1	-2	29*	3	11	-9	6
Cc1ccc(NC(=O)c2sc3ncn(CC(=O)N4CCN(c5ccccn5)CC4)c(=O)c3c2C)cc1Cl	1	63*	5	-12	-23	-5

Source: PubChem BioAssay
